# Bioassay records (PubChem)
# MARV entry inh – inhibitors of Marburg virus binding or cell entry; Marburg virus pseudotyped entry inhibition, cell reporter; Potency, µM (doses to about 37.8 µM), actives largely listed as inhibitors; 300,000 compounds, 1.8% hits; calls by dose curve; tested in HEK293 cells
# HCV inh – blocks hepatitis C virus | Huh7.5.1 HCVcc-Cre infection, luciferase reporter, 44 h | Potency, µM (series often up to 41.8 µM), actives largely listed as inhibitors | 340,000 compounds, 3.4% hits; active = well fitted inhibition curve with a large enough effect; inconclusive = small, poorly fitted or top-dose-only effect, or another doubt; inactive = no such curve, though single readings can be large or run the other way
#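 Infectious HCVcc-Cre (~0.5 moi) was added to cells just after compound, with cells seeded 4 h earlier at 1,000 per well. Luciferase activity after 44 h culture reported infection; substrate was incubated 15 min at room temperature before reading.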
# Vaccinia mCherry – vaccinia inhibition (mCherry reporter) | Vaccinia virus mCherry reporter infection, fluorescence | Potency, µM (series often up to 36.5 µM), hits mostly inhibitors | 310,000 compounds, 0.63% hits | AID 720579; calls by dose curve; tested in A549 cells; note: nearly all actives have a fitted effect of over 35% in size
# HCMV antiviral – inhibitors of human cytomegalovirus; AID 1259415; 410,000 compounds, 4.5% hits; activity change, negative = inhibition, % at 57.5 µM; HFF cells, HCMV-luciferase reporter, 72 h; stronger effect = lower value; in the data active = activity change below about -60%; inconclusive = no clear call, values can overlap the other calls; inactive = above about -39%
#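 Two-dose cell screen: HFF monolayers treated with compounds and infected with luciferase-expressing HCMV at 1 PFU/cell, 72 h at 37C, then lysed for luciferase measurement.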
# Vaccinia Venus – inhibitors of vaccinia virus (Venus reporter). AID 720580. Vaccinia virus Venus reporter expression, fluorescence. Potency, µM (series often up to 36.5 µM), usual class: inhibitors. 330,000 compounds, 0.46% hits; calls by dose curve; tested in A549 cells; note: nearly all actives have a fitted effect of over 30% in size
# Lassa entry inh – blocks Lassa virus binding to or entry into cells; Lassa virus pseudotype entry inhibition, cell reporter; Potency, µM (titrated, usually from 37.9 µM), hits mostly inhibitors; 300,000 compounds, 1.2% hits; calls by dose curve; tested in HEK293 cells; note: nearly all actives have a fitted effect of over 50% in size
# Numbers stand for hits; – = inactive; ? = inconclusive; · = not tested or not shown; + = active, no number; ! = not confirmed by another sample; [ ] = another dose, or the depositor's remark. In the library only some 7.8% were active in any assay of this set; here they are far more common.
SMILES,MARV entry inh,HCV inh,Vaccinia mCherry,HCMV antiviral,Vaccinia Venus,Lassa entry inh
N#Cc1c(/N=C/c2ccc(Br)s2)sc2c1CCC2,?,–,–,–,–,–
COc1ccc(S(=O)(=O)N2CCN(c3ccccc3)CC2)cc1C(=O)N1CCCC1,–,·,–,–,–,?
COC(=O)c1[nH]c2ccc(C)cc2c1NC(=O)CN1CCN(Cc2ccccc2)CC1,–,?,–,–,?,?
Cc1ccc(-n2nc(CO)c(C(=O)NCc3ccccn3)n2)cc1C,?,·,–,–,–,–
O=C(NCc1ccccc1Cl)C(=O)NCC(c1cccs1)S(=O)(=O)c1cccs1 (centres undefined),·,·,–,-62,–,?
COC(=O)c1ccc(CN2CCC(CO)(Cc3ccccc3Cl)CC2)cc1,?,–,?,–,–,–
Cn1c(=O)c2c(nc(CN3CCN(c4ccccc4)CC3)n2CCCc2ccccc2)n(C)c1=O,–,–,–,–,–,–
CCN1CCN(CCOc2ccc(Cl)cc2)CC1,–,–,–,–,–,–
C=CC[n+]1c(-c2ccc(OCC)cc2)csc1NNC(=O)Nc1ccccc1,–,7.1µM,–,-88,?,?
COc1cccc(Nc2c3c(nc4nncn24)CCC3)c1,–,·,–,?,–,–
COc1cc2c(NC3CCN(C)CC3)nc(N3CCCN(C)CC3)nc2cc1OCCCN(C)C,·,·,–,·,?,·
COc1ccc(CNc2cc(C)nc3ccc(OC)cc23)cc1,?,14µM,–,–,–,·
COc1ccc(C(CNC(=O)c2cccc(S(=O)(=O)Nc3ccc(F)cc3)c2)N2CCCCC2)cc1 (centres undefined),·,5µM,·,–,·,·
O=C1N=C(N2CCc3ccccc3C2)S/C1=C\c1cccc(O)c1,–,–,–,–,–,20.6µM
COc1cccc(N(CC(=O)Nc2cccnc2)S(C)(=O)=O)c1,?,–,–,-103.0,–,–
O=C(NCc1ccccc1F)Nc1nnc([C@@H]2C[C@H](O)[C@@H](CO)O2)s1,·,·,–,–,–,·
CC(=O)OCC12CC(OC(=O)CC(C)C)C(C)=CC1OC1C(O)C(OC(C)=O)C2(C)C12CO2 (centres undefined),?,·,·,-97,·,?
CC(C)=CCC/C(C)=C/CC/C(C)=C/CCC1(C)CCc2cc(O)ccc2O1 (centres undefined),·,·,–,·,–,·
O=[N+]([O-])c1ccc(N2CCOCC2)cc1SCc1ccco1,?,11µM,–,–,–,–
COc1ccc(C2NN=C(c3c[nH]c4ccccc34)C2O)cc1 (centres undefined),·,11µM,–,–,–,·
COc1ccccc1-c1ccnc(-n2ncc(C(=O)N3CCCCC3c3cccnc3)c2C)n1 (centres undefined),·,·,–,·,–,·
Oc1ccc(N=Nc2ccc3c(c2)OCCO3)c2ncccc12,·,?,·,-103,·,·
c1ccc2oc(-c3csc(NCC4CCCO4)n3)cc2c1 (centres undefined),?,25µM,–,–,–,?
CN(N=Nc1cccc([N+](=O)[O-])c1)c1cccc([N+](=O)[O-])c1,–,?,·,–,·,–
COC(=O)c1cc(NC(=O)c2c(F)c(F)c(F)c(F)c2F)cc(C(=O)OC)c1,?,13µM,–,-63,–,?
SMILES,MARV entry inh,HCV inh,Vaccinia mCherry,HCMV antiviral,Vaccinia Venus,Lassa entry inh
Cc1cc(C)c(NC(=O)CSc2ncc3c(n2)-c2cc(Cl)ccc2N(C)S3(=O)=O)c(C)c1,·,·,?,?,–,–
CN(C)S(=O)(=O)c1cccc(-c2nn(-c3ccccc3)cc2/C=C2\SC(=S)NC2=O)c1,22µM,–,?,-82,?,?
COc1cc(/C=N/NC(N)=O)c(Br)cc1OCC(=O)Nc1ccccc1C,11.2µM,–,–,–,–,?
O=C(CCC1CCCC1)N1CCc2c([nH]c3ccccc23)C1c1ccc(Cl)cc1 (centres undefined),·,·,–,-69,–,?
CCC12C(=O)C(CC)(C(c3ccccc3)=C1c1ccccc1)[C@@H]1C(=O)N(c3ccc(C)cc3)C(=O)C12 (some centres undefined),–,–,–,–,–,–
CCOC(=O)C1CCN(C(c2cccc(F)c2)c2c(O)cc(C)n(Cc3ccco3)c2=O)CC1 (centres undefined),·,·,–,–,–,–
COCC1CCCCN1C(=O)c1ccc2oc(CCc3ccccc3)nc2c1 (centres undefined),?,·,–,–,–,–
O=C(NCC(c1ccc2c(c1)OCO2)N1CCN(c2ccccc2)CC1)C(=O)Nc1cccc(F)c1 (centres undefined),·,·,–,–,–,–
CCC1CN(C(=O)N2CCC(C(=O)N(C)Cc3ccccc3)CC2)c2ccccc2O1 (centres undefined),·,·,–,–,–,?
CCOC(=O)C1(CCOc2ccccc2)CCN(Cc2cc(OC)c3c(c2)OCO3)CC1,2.8µM,11µM,–,?,–,?
CC(C)(C)C1CCc2c(sc(N)c2C(N)=O)C1 (centres undefined),?,–,–,·,–,–
O=C(NCc1ccc(F)cc1)C(=O)NCC1CCCN1S(=O)(=O)c1ccccc1 (centres undefined),?,–[8.37 µM],–,–,–,?
Cc1nnc(N/N=C/c2cc(C)n(-c3ccc(F)cc3)c2C)n1N,15µM,?,?,–,?,7.1µM
CN1CCCN(C(c2ccccc2)c2ccc(Cl)cc2)CC1 (centres undefined),?,1.3µM,?,?,?,13µM
CCCCNC(=O)c1nc2cc(C)c(C)cc2nc1-c1ccc2c(c1)OCO2,·,·,·,–,·,·
CC1=C(C#N)C(c2ccccc2)C2=C(N1)c1ccccc1C2=O (centres undefined),?,?,–,-71,–,?
Cc1ccc2c(c1)c1c(n2CC(O)CN2CCCCCC2)CCCC1 (centres undefined),6.31µM,10µM,–,-76.8,–,?
Oc1ccccc1N=Cc1c(O)ccc2ccccc12,–,–,–,-70,–,–
CCN(CC)C(=O)Cn1cnc2sc(C(=O)N3CCN(Cc4ccc5c(c4)OCO5)CC3)c(C)c2c1=O,–,?,–,-97.1,–,?
COc1ccccc1NC(=O)COC(=O)c1cc(C)oc1C,–,–,–,-79,–,–
COc1ccc2oc(C(=O)OCC(=O)c3ccc4c(c3)OCCO4)c(C)c2c1,?,–,–,–,–,16µM
O=C(c1ccc(C(F)(F)F)cc1)N(Cc1cc2ccc(F)cc2nc1N1CCOCC1)C1CC1,·,·,–,·,–,·
c1ccc2c(-c3ccc4nncn4c3)cncc2c1,·,·,–,-70,–,·
Clc1ccc(OCCN2CCN(c3ncnc4sccc34)CC2)cc1,?,0.316µM,·,?,·,?
CCc1ccccc1NC(=O)CNC(=O)c1ccc(S(=O)(=O)NCc2ccco2)cc1,·,·,–,-102,–,·
CCCCNc1nc2sc3c(c2c(=O)n1-c1cccc(Cl)c1)CCN(C)C3,?,3.98µM,–,–,–,–
C#CCOCCOCCOCCNc1nc(N2CCN(C(=O)CCCCCCCCCCNC(=O)Cn3cc(C[C@@H](C)O)nn3)CC2)nc(N2CCN(C(=O)CCCCCCCCCCNC(=O)[C@H](CCCN=C(N)N)n3cc(C[C@@H](C)CC)nn3)CC2)n1,·,–,–,·,11µM,·
O=C(NCc1cccnc1)c1ccc(COc2ccc3c(c2)CCC3)o1,23µM,–,–,–,–,?
Cn1c(C(=O)NCCc2ccccc2)cc2cc(S(=O)(=O)N3CCCCC3)ccc21,·,·,–,–,–,?
